Bioassay records deposited in PubChem by several laboratories.
CYP2C19 inhib: blocks human cytochrome P450 2C19. P33261. inhibition, % at 5 µM. CYP2C19 Supersomes, luciferin-H EGE luminescence, 30 min. actives 21% (n = 96,000);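 active means CYP2C19 inhibition above a set limit at 5 µM in the primary screen, cut at about 50% in these data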
Plk1 PBD FP: inhibitors of human Plk1 polo box domain binding | inhibition, %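 (tested at about 20 µM)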 | P53350 | Plk1 PBD phosphopeptide binding, fluorescence polarization | actives 0.13% (n = 97,000) | AID 693; in the data active means inhibition above about 34%, passing the limit was not always enough
Target sequence (P53350 whole entry, looked up, the tested form may be a part): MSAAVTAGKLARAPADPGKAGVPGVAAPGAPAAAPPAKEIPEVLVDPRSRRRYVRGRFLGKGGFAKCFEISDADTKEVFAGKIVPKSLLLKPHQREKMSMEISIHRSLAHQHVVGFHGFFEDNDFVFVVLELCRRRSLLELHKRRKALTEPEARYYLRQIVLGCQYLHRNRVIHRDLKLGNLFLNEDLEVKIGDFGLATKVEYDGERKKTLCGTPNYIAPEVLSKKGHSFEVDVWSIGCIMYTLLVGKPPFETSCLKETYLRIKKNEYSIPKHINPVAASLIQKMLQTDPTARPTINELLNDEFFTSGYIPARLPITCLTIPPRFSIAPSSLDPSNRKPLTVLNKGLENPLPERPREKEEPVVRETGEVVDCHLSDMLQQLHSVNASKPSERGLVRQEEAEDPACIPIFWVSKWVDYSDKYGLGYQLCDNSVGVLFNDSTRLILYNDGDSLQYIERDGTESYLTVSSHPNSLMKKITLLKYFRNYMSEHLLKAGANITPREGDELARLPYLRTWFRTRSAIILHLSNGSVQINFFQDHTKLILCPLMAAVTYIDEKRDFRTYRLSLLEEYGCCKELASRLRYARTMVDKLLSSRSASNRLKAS
PLK1 inh: blocks human PLK1 kinase activity. recombinant PLK1 kinase, TR-FRET peptide phosphorylation. inhibition, % at 10 µM. actives 0.53% (n = 97,000). AID 619;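 active means inhibition of 50% or more in the single-concentration screen; inactive means inhibition below 50%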
CYP2C19 activ: activators of human cytochrome P450 2C19; activation factor at 5 µM; 96,000 tested, under 10 active; AID 1025; recombinant CYP2C19, luciferin-H EGE luminescence; hits give high values; 0 = fully inhibited enzyme, 1 = untreated enzyme;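 active means activation factor of at least 2 at 5 µM in the primary screen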
CYP2C9 inh: human CYP2C9 inhibition; P11712; CYP2C9 Supersomes, luciferin-H conversion, luminescence; inhibition, % at 5 µM; actives 20% (n = 96,000); AID 777;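 active means blocking of liver enzyme CYP2C9 beyond about 50% at 5 µM, limit read from the data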
CYP2C9 act: increases human cytochrome P450 2C9 activity; P11712; recombinant CYP2C9, luciferin-H conversion, luminescence; hits give high values; factor 1 = untreated enzyme, 0 = blocked; activation factor at 5 µM; actives 1.4% (n = 96,000);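 active means activation factor of 2 or more for CYP2C9 at a 5 µM dose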
Each line names hits and unclear results; the compound was inactive in the other large screens. Rows were chosen to be rich in hits. Some 28% of all compounds tested hit in one or more screens of this group.

COc1cccc(CNc2ccc(N3CCCCC3)cc2)c1OC	CYP2C19 inhib 80, CYP2C9 act 2.5
COC(=O)c1c(C(=O)OC)c2cc(C(=O)c3ccccc3)ccn2c1Cl	none (no result: CYP2C19 inhib, CYP2C19 activ, CYP2C9 inh, CYP2C9 act)
C=CCNC(=O)C12CC3(C)CC(C)(CC(C)(C3)C1)C2	CYP2C19 inhib 54
CN(Cc1ccccc1)C(=O)CCn1c(=O)oc2ccccc21	CYP2C19 inhib 92.9
Cc1ccccc1N(CC(=O)NCc1ccncc1)S(C)(=O)=O	CYP2C19 inhib 97, CYP2C9 inh 86
O=C(COc1ccc(-c2nnco2)cc1)N1CCN(S(=O)(=O)c2ccc3ccccc3c2)CC1	none
CC1CCN(S(=O)(=O)c2ccc(NC(=O)Cc3cccs3)cc2)CC1	none
COc1ccc(-c2nc(C#N)c(NCCCN(C)C)o2)cc1OC	none
CC(C)Cn1c(N)c(C(=O)COC(=O)C2=COCCO2)c(=O)n(C)c1=O	none (no result: CYP2C19 inhib, CYP2C19 activ, CYP2C9 inh, CYP2C9 act)
O=C(CN1C(=O)c2ccccc2C1=O)c1ccccc1	CYP2C9 inh 51
N=c1c(S(=O)(=O)c2ccc(Cl)cc2)cc2c(=O)n3ccccc3nc2n1CCN1CCOCC1	CYP2C9 inh 59 (no result: Plk1 PBD FP, PLK1 inh)
CCc1ccc(NC(=O)CNS(=O)(=O)c2c(C)noc2C)cc1	CYP2C9 inh 50.7
CCOC(=O)c1ccccc1NC(=O)c1ccc(Cl)c(S(=O)(=O)N2CCOCC2)c1	none (no result: CYP2C19 inhib, CYP2C19 activ, CYP2C9 inh, CYP2C9 act)
CCOC(=O)N1CCN(C(=O)CCn2nc(-c3ccccc3)ccc2=O)CC1	none
O=C(NCC(=O)N(Cc1ccccc1)C(C(=O)NC1CCCC1)c1cccnc1)c1ccco1 (configuration not stated)	none (no result: CYP2C19 inhib, CYP2C19 activ, CYP2C9 inh, CYP2C9 act)
COc1cc(/C=C2/C(=N)N3OC(C)=CC3=NC2=O)ccc1OCCOc1ccc(C)cc1	none
Clc1ccc(OCc2cc(-c3ccccc3)no2)c(Cl)c1	none
COCc1nnc(NS(=O)(=O)c2ccccc2)s1	none
N#Cc1nc(Cc2cccc3ccccc23)oc1NCCCn1ccnc1	CYP2C19 inhib 98, CYP2C9 inh 97
Cc1cccc(/C(N)=N/OC(=O)CCc2ccccc2)c1	CYP2C9 inh 54
COc1ccc(C(=O)c2c(C(F)(F)F)oc3c2C(=O)c2ccccc2C3=O)cc1OC	CYP2C19 inhib 67
Cc1nnc(Nc2ccc3c(c2)ncn3C)c2ccccc12	CYP2C19 inhib 83
CS(=O)(=O)NCCCNc1ccc(Cl)cc1[N+](=O)[O-]	CYP2C19 inhib 66
COc1ccc(CCNc2oc(-c3ccc(OC)c(OC)c3)nc2C#N)cc1	CYP2C19 inhib 52, CYP2C9 inh 53
CCOC(=O)c1ccccc1NS(=O)(=O)c1ccccc1F	CYP2C19 inhib 88.6, CYP2C9 act 2.9
O=C(CSc1ncn[nH]1)OCN1C(=O)c2ccccc2C1=O	none
COc1ccc(N2CC(O)=C(c3nc4ccccc4s3)C2=N)c(OC)c1	CYP2C19 inhib 55.2 (no result: Plk1 PBD FP, PLK1 inh)
Cc1cccc(Cc2c(C)nc3c(C(=O)N4CCN(Cc5ccc6c(c5)OCO6)CC4)cnn3c2C)c1	CYP2C19 inhib 93, CYP2C9 inh 76
Cc1cc(C)cc(C(=O)N2CCC(C(N)=O)CC2)c1	none
COc1ccc(CCCc2nnc(SCC(=O)Nc3nccs3)n2C)cc1C	CYP2C19 inhib 59
COCCN(C(=O)Cc1cccs1)C(C(=O)NCc1ccc(OC)cc1)c1ccc(OC)cc1 (configuration not stated)	CYP2C9 inh 65.3
Cc1cc(C)c2c(=O)c3c(oc2c1)C(=O)N(CCO)C3c1cccc(O)c1 (configuration not stated)	CYP2C19 inhib 50.3, CYP2C9 inh 53.5
COc1ccc(NC(=O)N2CCn3c2nc2ccccc23)cc1	CYP2C9 inh 71
Cc1cc(C)n2nc(SCc3ncc(-c4ccccc4)o3)nc2n1	CYP2C19 inhib 86 (no result: Plk1 PBD FP, PLK1 inh)
Fc1cccc2sc(N3CCCCC3)nc12	CYP2C19 inhib 60
COC(=O)CSc1nc2c(c(=O)[nH]c(=O)n2C)n1CCC(C)C	none (no result: CYP2C19 inhib, CYP2C19 activ, CYP2C9 inh, CYP2C9 act)
C/C(=C\C(=O)c1ccccc1)Nc1ccc(Cl)c(Br)c1	none (no result: CYP2C19 inhib, CYP2C19 activ, CYP2C9 inh, CYP2C9 act)
CCOc1ccccc1N1CCN(Cc2ccco2)CC1	CYP2C19 inhib 51.1
CN(C(=O)Cc1ccccc1)n1cnnc1	none (no result: CYP2C19 inhib, CYP2C19 activ, CYP2C9 inh, CYP2C9 act)
COc1ccc(-c2cnc(SCC(=O)Nc3ccc4c(c3)OCO4)n2Cc2ccco2)cc1	CYP2C19 inhib 96, CYP2C9 inh 100
COc1cccc(N2CCN(c3ccc(S(=O)(=O)N4CCCC4)cc3)CC2)c1	none
CCCN(Cc1cc2cc(C)ccc2[nH]c1=O)C(=O)c1cccc(OC)c1	CYP2C19 inhib 64, CYP2C9 inh 58
COc1ccccc1C(=O)NC(C)c1nc2ccccc2[nH]1 (configuration not stated)	CYP2C19 inhib 55.7, CYP2C9 inh 54.8
O=C(Nc1ccc2c(c1)nc1n2CCSC1)c1ccccc1	CYP2C9 inh 54
COc1cc(NS(=O)(=O)c2ccc(NC(=O)C34CC5CC(CC(C5)C3)C4)cc2)ncn1	none
C=CCc1c(C)nc(SC)nc1Nc1ccc(C(C)=O)cc1	CYP2C19 inhib 94.5, CYP2C9 inh 97.2
CCn1c(=O)cc(SCC(=O)N2CCN(c3ccccc3OC)CC2)c2ccccc21	CYP2C9 act 2.3
COc1ccc(-n2nnc3c(=O)n(Cc4cc(C)ccc4C)cnc32)cc1	CYP2C9 inh 72
CCOc1ccccc1OCC(=O)NC1CCCCC1	none
CCCCNC(=S)NNC(=O)c1csc(C(C)C)c1	none (no result: CYP2C19 inhib, CYP2C19 activ, CYP2C9 inh, CYP2C9 act)
CCC(=O)OC1c2ccccc2C(=O)N1Cc1ccccc1 (configuration not stated)	CYP2C19 inhib 62.4
O=C(COc1cccc2ccccc12)NNC(=O)C1CCCO1 (configuration not stated)	none
CC(C)(C)SCCNS(=O)(=O)c1ccc2ccccc2c1	CYP2C19 inhib 86, CYP2C9 act 2.7
CSCCC(/C(O)=C(\C#N)c1nc2ccccc2[nH]1)N1C(=O)c2ccccc2C1=O (configuration not stated)	CYP2C19 inhib 99, CYP2C9 inh 95
Cc1cccc(N2CCN(S(=O)(=O)c3cnc[nH]3)CC2)c1C	CYP2C19 inhib 98.3, CYP2C9 inh 96.7
CCOC(=O)c1c(NC(=S)NC(=O)c2cnn(CC)c2)sc2c1CCC(C)C2 (configuration not stated)	none
CC(=O)N(C)c1ccc(NS(=O)(=O)Cc2ccccc2)cc1	none
CC1Oc2ccccc2N(CC(=O)N(Cc2ccccc2)Cc2ccccn2)C1=O (configuration not stated)	CYP2C19 inhib 60.7, CYP2C9 inh 65.1
COc1ccc(N(CC(=O)NCC2CCCO2)S(=O)(=O)c2c(C)noc2C)cc1 (configuration not stated)	none
O=C(CSc1nnc(-c2ccncc2)n1-c1ccc(Cl)cc1)N1CCOCC1	CYP2C19 inhib 98.2, CYP2C9 inh 77.3
Cc1ccc(NS(=O)(=O)c2ccc(CCC(=O)N3CCOCC3)cc2)cc1	none
CCCCc1nnc(NC(=O)C(C)Sc2nc(N)cc(=O)[nH]2)s1 (configuration not stated)	none
